# Results published in ChEMBL document CHEMBL3988442, “University of Dundee, Small-Polar-MMV Screening Library” (2021).
# The whole screen tested about 48,000 compounds, of which about 13,000 (27%) showed an effect of 50% or more. The list shows a part of the results.
# Tested on: Wolbachia pipientis
# Experiment: Anti-Wolbachia Cell-Based Screen
# Format: functional
# Parameters: scale not given: in the data most compounds retested in dose-response had high values
# Conditions: 5 µM
row,SMILES,Percent Effect [%]
1,O=C(Cn1cccnc1=O)NCC1Cc2ccccc2O1 (stereo unspecified),-8.588
2,CCN(CC1CCOC1)S(=O)(=O)Cc1ccccc1Cl (stereo unspecified),-1.168
3,CS(=O)(=O)N1CCC2(CN(C(=O)c3cccnc3)C2)C1.O=C(O)C(F)(F)F,-8.829
4,CNC(=O)NCC1CCC2(CCN(C(=O)c3cccnc3)CC2)CO1.O=C(O)C(F)(F)F (stereo unspecified),102.7
5,CCCc1cc(NC(=O)c2cc(N3CCNC3=O)c(F)cc2F)n[nH]1,-4.311
6,Cc1nc2c(c(N(C)C)n1)CCN(C(=O)c1sccc1S(N)(=O)=O)C2,-20.97
7,N#Cc1cc2c(nc1O)CCCCC2,109.4
8,CC(=O)N(C)Cc1nn(C)c2c1CN(Cc1ccsc1)C2.O=C(O)C(F)(F)F.O=C(O)C(F)(F)F,-3.994
9,CCC(O)Cn1nc(CCSC)nc1-c1ccc2[nH]ccc2c1 (stereo unspecified),4.032
10,FC(F)(F)C1CCCn2c(CNCc3cccs3)nnc21 (stereo unspecified),-7.2
11,Cc1ccc(CN2Cc3ccccc3O[C@]3(CC[C@H](CO)CC3)C2)s1.Cl,116.6
12,Cn1ccc(C(=O)N2CCOC(c3ccccc3)C2)cc1=O (stereo unspecified),-8.227
13,CC(C)S(=O)(=O)N(C)C(=O)CCc1ccsc1,-69.32
14,CC(OCC1CC1)C(=O)NCc1ccc(Cn2ccnc2)cc1 (stereo unspecified),-1.593
15,Cl.Cl.O=C(NCc1cncc2c1CCN(Cc1ccoc1)C2)C1CC1,-1.129
16,Cl.NCc1ccc(OC(F)F)cc1OC(F)F,-11.87

row,SMILES,Percent Effect [%]
1,CC(=O)N1CCO[C@@H]2CN(S(=O)(=O)c3cccnc3)C[C@@H]2C1.O=C(O)C(F)(F)F,105.8
2,Cc1ccc(NC2COC3(CCN(CC(C)C)CC3)C2)nn1.O=C(O)C(F)(F)F (stereo unspecified),-1.394
3,Cc1ccc(N2CCC3(CC2)COCCN(c2nccs2)C3)nn1.O=C(O)C(F)(F)F.O=C(O)C(F)(F)F,108.8
4,O=C(c1ncoc1-c1ccco1)N(Cc1ccco1)CC1CCCO1 (stereo unspecified),1.49
5,COCCN(Cc1ccccn1)C(=O)CC1OCCc2ccccc21 (stereo unspecified),-5.998
6,CC(=O)Nc1ccc(CC(=O)N2CC(S(=O)(=O)C3CCCCC3)C2)cc1,1.653
7,CCc1csc(C2CCCN(C(=O)c3c[nH]c(C)n3)C2)n1 (stereo unspecified),6.503
8,CN(C)CCN1CCOCC2(C1)CN(Cc1nccs1)CCO2.O=C(O)C(F)(F)F.O=C(O)C(F)(F)F.O=C(O)C(F)(F)F (stereo unspecified),-2.784
9,CN(C)C(=O)CNC(CC(F)(F)F)c1ccc(F)cc1 (stereo unspecified),-7.138
10,CCN(c1ccc(C(=O)N2CCCC2)cc1)S(=O)(=O)CC,-7.72
11,O=C(C[S+]([O-])Cc1c(Cl)cccc1Cl)N1CCc2sccc2C1 (stereo unspecified),-11.53
12,CSCC(=O)N1CCC2(CC1)c1ccccc1CC2O (stereo unspecified),-1.136
13,O=C(Nc1cc(Cl)ccc1N1CCCCC1)c1ccccn1,-5.482
14,CC(C)N1CCC2(CC1)CC(NS(C)(=O)=O)c1ccccc1O2.O=C(O)C(F)(F)F (stereo unspecified),107.1
15,CC(C)CS(=O)(=O)CC(=O)NC(C)c1nnc2n1CCC2 (stereo unspecified),85.29
